Compound activity: PubChem BioAssay, The Scripps Research Institute Molecular Screening Center
SMARCA2 act = SMARCA2 (BRM) function activators, primary screen, cell-based, luminescence, high throughput | MG213 cells, MMTV-luciferase reporter, dexamethasone, overnight | activation, % at 9.1 µM | 370,000 tested, 1% active | AID 652017, 2013; in the data active = activation above about 7.8%;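 note: 0% = vehicle wells and 100% = reference activator wells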
DAX1 inh-1 = DAX1 (NR0B1) inhibitors, primary screen, cell-based, HEK293, Gal4-DAX1, luciferase luminescence; inhibition, % at 6.75 µM; Nuclear receptor subfamily 0 group B member 1 (Homo sapiens), P51843; 340,000 tested, 0.99% active; HEK293 Gal4-DAX1 luciferase reporter;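 active = inhibition above the mean over all tested compounds plus 3 SD, cut at about 4.2% in these data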;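 note: 0% = DAX1-transfected cells with DMSO and 100% = empty-vector control cells with DMSO; inhibition shows as a rise in luminescence from relieved DAX1 repression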
Target sequence (P51843 207-470 limits assumed): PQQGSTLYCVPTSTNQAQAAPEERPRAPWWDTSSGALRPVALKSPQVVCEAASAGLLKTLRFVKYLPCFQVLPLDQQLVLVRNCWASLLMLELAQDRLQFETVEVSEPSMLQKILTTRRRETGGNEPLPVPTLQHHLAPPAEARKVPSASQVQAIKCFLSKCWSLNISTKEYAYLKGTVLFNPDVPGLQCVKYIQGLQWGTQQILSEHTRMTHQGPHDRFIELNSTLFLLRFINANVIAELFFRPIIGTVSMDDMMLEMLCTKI
hcDAF12 agonist = H. contortus DAF-12 nuclear receptor activators, primary screen, cell-based, luminescence, HEK293, lit1-tk-luc reporter; HEK293 hcDAF-12 lit1-tk-luc reporter; 0% DMSO, 100% Δ7-dafachronic acid; activation, % at 6.8 µM; 370,000 tested, 1.4% active; AID 652067, 2013;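 active = activation above the mean of all tested compounds plus 3 SD, cut at about 5.5% in these data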;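 note: 100% = response to 3 µM Δ7-dafachronic acid high control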
DAX1 inh-2 = DAX1 (NR0B1) inhibitors on StAR promoter, primary screen, cell-based, luminescence, SF-1 (NR5A1), full-length DAX-1; HEK293T StAR-luciferase reporter, SF-1/DAX-1 repression relief; inhibition, % at 6.8 µM; 370,000 tested, 1.1% active; AID 652010, 2013;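 active = inhibition above the mean over all tested compounds plus 3 SD, cut at about 3.6% in these data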;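 note: 0% = DAX-1 cells with DMSO and 100% = cells lacking DAX-1 with DMSO; higher inhibition means more luminescence from relief of DAX-1 repression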
hgDAF12 agonist = H. glycines DAF-12 receptor agonists, primary screen, cell-based, luminescence, HEK293, GAL4 fusion, UAS-luciferase; Nuclear hormone receptor DAF-12 (Heterodera glycines), GAL4 fusion; HEK293 GAL4-hgDAF12 UAS-luciferase reporter, agonist luminescence; normalized to butyrate control; activation, % at 6.8 µM; 370,000 tested, 1.8% active;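 active = activation above a cutoff set at the mean of all screened compounds plus 3 SD, cut at about 10% in these data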;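 note: 0% = DMSO wells and 100% = sodium butyrate wells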
ssDAF-12 act = S. stercoralis DAF-12 nuclear receptor activators, primary screen, cell-based, luminescence, HEK293, GRIP1 co-expression, lit1-tk-luc. Nuclear hormone receptor DAF-12 (Strongyloides stercoralis). HEK293 ssDAF-12/GRIP1 lit1-tk-luc reporter; % of 3 µM dafachronic acid response. activation, % at 6.8 µM. 370,000 tested, 1% active;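 active = activation above the mean over all tested compounds plus 3 SD, cut at about 0.9% in these data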;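 note: 0% = DMSO-only wells and 100% = 3 µM delta7-dafachronic acid wells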
The depositor's hits bear a star; x = no result given. An excerpt weighted towards active compounds, which were near 4.8% of everything screened.

SMILES	SMARCA2 act	DAX1 inh-1	hcDAF12 agonist	DAX1 inh-2	hgDAF12 agonist	ssDAF-12 act
COC(=O)c1ccc(NC(=O)C2CC3CCC2C3)cc1 (stereo not drawn)	4	2	0	1	7	-1
CCOc1ccccc1NC(=O)COC(=O)c1nc2nccc(C)n2n1	-3	1	-1	-1	-1	0
COc1ccccc1NC(=S)NC(=O)CCc1ccccc1	-2	1	0	0	0	-1
CCOc1ccccc1NC(=O)C(NCC1(N2CCCCC2)CCCCC1)c1ccccc1 (stereo not drawn)	-1	4.4*	0	-1	1	-2
Clc1ccc(OCc2nnc(-c3ccccc3Br)o2)cc1	-1	0	0	0	0	2.1*
O=C(O)c1ccc(/C=N/N2CCN(c3ccccc3)CC2)cc1	2	5.4*	2	1	10	-1
Cn1cc(CCNC(=O)CCc2nnc(CCCCc3ccccc3)o2)cn1	-1	-1	-2	0	12*	-2
CCOC(=O)Cn1nc(-c2ccccc2)c2cnc3ccc(C)cc3c21	-2	1	6.3*	0	1	1
CN(Cc1ccccc1)C(=O)[C@@H]1CCCN1C(=O)[C@@H]1CCCN1C(=O)c1cccc2ccccc12	-3	x	0	-2	-1	-1
O=C(/C=C/Nc1ccc([N+](=O)[O-])cc1)c1ccc(Br)cc1	-3	1	-1	1	-1	0
Cc1ccc(-c2ccc3c(c2)O[C@H](CN(C)C(=O)Nc2ccc(C(F)(F)F)cc2)[C@H](C)CN([C@H](C)CO)S3(=O)=O)cc1	-4	x	0	-2	0	0
Cc1ccc(C(=O)Nc2cccc(N3C(=O)C4CCC(C)CC4C3=O)c2)cc1 (stereo not drawn)	1	1	1	3	5	-1
O=C(O)c1ccc(-c2ccccc2)[nH]c1=O	5	5.4*	-1	0	-2	-1
CN(Cc1cccs1)S(=O)(=O)c1ccc(Cl)cc1F	0	-1	0	0	1	-1
O=C(CSc1nnc2ccccn12)N1CCc2ccccc2C1	5	1	1	1	4	0
CCN(CC)CCn1c(=S)[nH]c2cc(C(=O)NCc3ccc(C)cc3)ccc2c1=O	4	1	-2	0	-1	-2
Nc1[nH]c(C(=O)c2ccc(Cl)cc2)c(-c2ccc(Br)cc2)c1C(=O)NCCc1c[nH]c2ccccc12	-4	x	2	0	0	1.0*
CC(O)CNc1cnccn1 (stereo not drawn)	-6	1	-1	0	3	-1
COc1cc(OC)cc(-c2nc3ccccc3c(=O)n2OC(=O)c2ccccc2C)c1	-3	-1	-1	0	12*	-1
O=C(COc1ccc(Cl)cc1Cl)NC(=O)N1CCCCC1	3	2	2	2	12*	0
COC(=O)C(/C=N/O)NC(=O)c1ccccc1 (stereo not drawn)	0	0	5.9*	1	0	-1
Cc1ccc(C)c(S(=O)(=O)N2CCN(C(=O)[C@H](Cc3ccccc3)NC(=O)c3ccco3)CC2)c1	-1	1	0	0	-2	-1
COc1cc(NC(=O)c2cc3ccccc3o2)c(OC)cc1Br	1	0	1	1	6	0
O=C(NC(=S)Nc1nc2c(s1)CCCC2)c1ccc(C(=O)c2ccccc2)cc1	-1	-1	2	0	0	-1
Cc1ccc(-c2nnc(-c3ccccc3)o2)cc1	3	1	4	3	12*	0
CCc1ccc(OCc2cnc(Cl)s2)cc1	1	4.4*	2	1	-1	-2
